Drawing on PubChem BioAssay AID743279 (National Center for Advancing Translational Sciences (NCATS), 2014), this text covers activity change for 91 compounds.

About 17,000 (4.7%) of roughly 360,000 compounds were called active. About 5% were inconclusive and are not listed. The sample as a whole holds a higher share of actives than the screen did. A number with no mark means an inactive call. Cut-off read from the data, not from the text of the source: active = activity change below about -50%; inconclusive = mostly about -30% to -49%; inactive = weaker than that.
% is set by controls: 0 for no effect and ±100 for the full control effect.

This test can be described thus: qHTS for Inhibitors of Inflammasome Signaling: IL-1-beta AlphaLISA Primary Screen. To be noted: THP-1 LPS/ATP IL-1B secretion, 16 h; at 57.5 µM, stronger effect = lower value. The essentials: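 Secreted IL-1B measured by AlphaLISA bead assay after 16 h compound exposure of THP-1 cells; compounds (final up to 57.5 uM) added 1 h before LPS (250 ng/mL) and ATP (1.25 mM) stimulation; lower signal means less secretion.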
With `CCCc1nc2c3ccccc3ccn2c1Cc1ccccc1C(F)(F)F`, the activity change was 17.7%.

Turning to `Cc1oc(C)c(C(=O)NCCCC(=O)O)c1C(=O)NCCCC(=O)O`, the activity change was 18.8%.

For the compound `CCOC(=O)Cc1csc(NC(=O)Nc2ccccc2)n1`, the activity change is -69.2% (active).

In the case of `CCn1ccnc1CNC(=O)CC1C(=O)NCCN1Cc1ccc(F)cc1Cl` (stereo unspecified), the activity change was -0.584%.

Turning to `CC(C)(C)OC(=O)NCCCCCNC(=O)c1nc[nH]c1C(=O)NCc1ccccc1`, the activity change is 11%.

For `C/C(=N\NC(=O)NC1CCCCC1)c1ccc(OC(F)F)cc1OC(F)F`, the activity change was -80.5% (active).

With `COc1ccccc1NC(=S)NC(=O)C(C)C`, the activity change is 3.02%.

For `CC(=O)Nc1cccc(Nc2nc(-c3cccs3)nc3ccccc23)c1`, the activity change is -65.6% (active).

For `Cc1ccc(CNC(=O)CCNC(=O)Cn2ccc3ccccc3c2=O)cc1`, the activity change was -21.6%.

On to `Cc1ccc(-c2csc(NC(=O)Cn3[nH]c(=O)c4ccccc4c3=O)n2)cc1`, for which the activity change was 10.3%.

Turning to `CC(=O)N1CCc2cc(Br)cc(S(=O)(=O)CCC(=O)Nc3c(C)n(C)n(-c4ccccc4)c3=O)c21`, the activity change was 4.54%.

For `CC(C)C1N=C2c3ccccc3N=C(SCC(=O)c3ccc(O)c(O)c3)N2C1=O` (stereo unspecified), the activity change was 41.9%.

Take `CCOC(=O)C1CCCN(C(=O)c2cccc3ccccc23)CC1` (stereo unspecified): the activity change was 61.7%.

Take `CC(Nc1nc(N2CCN(CCO)CC2)nc2ccccc12)c1ccccc1` (stereo unspecified): the activity change was -90.7% (active).

With `CCOc1cc(C=NNC(=O)CCCC(=O)NN=Cc2ccc(O)c(OCC)c2)ccc1O`, the activity change is 0%.

Regarding `COc1ccc(CCN(C(=O)COc2ccccc2)c2nc(-c3ccccc3)cs2)cc1OC`, the activity change was -19.6%.

Consider `CC(C)c1ccccc1OCC(O)CN(CC(O)COc1cccc2ccccc12)C(C)C` (stereo unspecified), for which the activity change was -104% (active).

In the case of `CS(=O)(=O)N1CCCC(C(=O)Nc2ccccc2C(F)(F)F)C1` (stereo unspecified), the activity change is 8.14%.

In the case of `Cc1ccc(S(=O)(=O)N(C)c2nc3ccccc3n3c(C(C)C)nnc23)cc1`, the activity change is 9.42%.

As for `COc1ccc(C(=O)Nc2ccc(C3(C#N)CCCC3)cc2)cc1OC`, the activity change is -55% (active).

`Cc1ccccc1CSc1nnc(-c2ccccn2)n1N`: the activity change was -29.8%.

With `O=C(NCc1ccco1)c1ccc([N+](=O)[O-])cc1Cl`, the activity change was 15.3%.

Consider `COc1cc(C(=O)N2CCN(C)CC2)cc(OC)c1OC`, for which the activity change was 42.7%.

For `CCOc1ccc(Cl)cc1-c1cc(C(=O)NCc2cccs2)[nH]n1`, the activity change is -22.8%.

For the compound `Cc1cccc2cc(CN(Cc3cccs3)C(c3nnnn3C3CCCC3)C(C)C)c(=O)[nH]c12` (stereo unspecified), the activity change is 0%.

On to `Cc1ccc(-c2ccnc3nc(Sc4ncc(C(F)(F)F)cc4Cl)nn23)cc1`, for which the activity change is -65.2% (active).

As for `O=C(Nc1nonc1-c1ccc(Cl)cc1)c1ccco1`, the activity change is 26.6%.

For `CCCn1c(N)c(C(=O)CSc2nnc(Cc3cccs3)n2C2CC2)c(=O)[nH]c1=O`, the activity change is -3.66%.

Regarding `COC(=O)c1ccc(C2C(Oc3ccccc3C)C(=O)N2CCc2ccc(OC)c(OC)c2)cc1` (stereo unspecified), the activity change is -21.3%.

Regarding `CCN1CCN(C(=O)CN(C)S(=O)(=O)c2ccc3ccccc3c2)CC1`, the activity change was 20.4%.

In the case of `CC(C)CCNC(=O)c1cccnc1Sc1ccccc1`, the activity change was -7.52%.

On to `O=C(CN1C(=O)NC2(CCCCCC2)C1=O)NCc1ccc(F)cc1`, for which the activity change was -13.3%.

`COC(=O)c1sc(-c2ccc(C(C)(C)C)cc2)cc1NC(=O)/C=C/C(=O)O`: the activity change is -98.5% (active).

As for `O=C(NNC(=O)c1ccccc1O)c1ccccc1O`, the activity change is 67.1%.

On to `c1ccc(Cn2nnc3c(NCC4CC4)ncnc32)cc1`, for which the activity change is -6.22%.

Regarding `CCOC(=O)C(=CNc1cccc(C)n1)C(=O)OCC`, the activity change was 16.2%.

Regarding `S=C(c1ccc(-c2ccccc2)o1)N1CCCCC1`, the activity change was -56.6% (active).

As for `O=C(Nc1ccc(Br)cn1)c1ccc([N+](=O)[O-])cc1Cl`, the activity change is -6.95%.

For the compound `O=C(NC(Cc1c[nH]c2ccccc12)C(=O)N/N=C/c1ccc(Br)cc1)c1cccs1` (stereo unspecified), the activity change is -61.1% (active).

Take `CSc1nsc(NC(=O)Nc2ccccc2)n1`: the activity change is 0%.

On to `COc1ccc(C(=O)NC2CCCc3c2cnn3-c2cccc(C)c2C)c(OC)n1` (stereo unspecified), for which the activity change is -78.6% (active).

`COc1ccc(C(N)c2csc(NC(=O)Nc3cccc(C(F)(F)F)c3)n2)cc1` (stereo unspecified): the activity change was -81.4% (active).

On to `O=C(CN1CCN(Cc2ccccc2)CC1)Nc1ccc(F)c(F)c1`, for which the activity change is -7.81%.

Consider `Cc1cc(C)n2c(NCc3ccccc3)c(CC(C)C)nc2n1`, for which the activity change was 19.1%.

With `CCCc1ccc(C(O)c2ncc(-c3cccc(OC)c3)[nH]2)cc1` (stereo unspecified), the activity change was 26%.

As to `Cc1csc(NC(=O)C2CCN(S(=O)(=O)c3ccccc3)CC2)n1`, the activity change is -7.33%.

`Cc1cc(/C=C2/SC(=O)N(CC(=O)N3CCCC3)C2=O)ccc1N1CCOCC1`: the activity change was -23.5%.

`CCOC(=O)C1=C(c2ccc(OC)cc2)C(=O)c2ccccc2C1=O`: the activity change is -99% (active).

In the case of `O=C(Nc1ccncc1)c1ccc([N+](=O)[O-])cc1Cl`, the activity change was -15%.

Consider `Cc1ccc(S(=O)(=O)NCC(=O)N(CC(=O)NC(C)(C)C)Cc2cccs2)cc1`, for which the activity change is 14.4%.

`CCn1ccnc1CN(C)Cc1nc(-c2ccc3c(c2)OCO3)no1`: the activity change is 1.77%.

`Cc1cccc(NC(=O)NC(=S)NC(=O)c2ccccc2)c1`: the activity change was -7.59%.

With `O=C(CCNC(=O)c1ccc(Cl)cc1)NC1CCCc2ccccc21` (stereo unspecified), the activity change was 1.14%.

Regarding `CC1CCN(C(=S)c2ccc(-c3ccc(Cl)cc3Cl)o2)CC1`, the activity change was -11.9%.

For the compound `CCOC(=O)/C(=C\c1ccc([N+](=O)[O-])cc1)C(=O)c1cc(C(C)=O)c(Nc2ccccc2)s1`, the activity change was -116% (active).

For `CC1(C)OC(=O)C2=C(C[C@@H](C3CCCC3)O[C@@H]2c2ccc(Cl)cc2)O1`, the activity change was 30.2%.

Consider `Cn1c(=O)c2cc(NC(=O)NCCc3cccs3)ccc2n1Cc1cccc(C(F)(F)F)c1`, for which the activity change was 1.3%.

Turning to `Cc1ccc(-c2nc3ccc(Cl)cn3c2Cc2ccccc2)cc1`, the activity change is -3.47%.

For the compound `O=C1CCC(C(=O)N2CCC(O)(c3ccccc3)CC2)CN1CCc1ccccc1` (stereo unspecified), the activity change is -11.9%.

As to `CCCCNC(=O)c1nc(C2CCN(S(=O)(=O)c3ccc(F)c(F)c3)CC2)oc1-c1cccc(C(F)(F)F)c1`, the activity change was 11.8%.

On to `O=C1N[C@@H](Cc2ccccc2)C(=O)N2[C@@H]3N(S(=O)(=O)c4ccc(F)cc4)c4ccccc4[C@]3(Br)C[C@@H]12`, for which the activity change is -2.75%.

Take `COc1ccc(CCn2c(=N)c(C(=O)NCc3ccco3)cc3c(=O)n4cccc(C)c4nc32)cc1`: the activity change is -53.7% (active).

For the compound `CN(C)c1ccc(Nc2c3c4c(cccc4n(C)c2=O)C(=O)c2ccccc2-3)cc1`, the activity change is -11.1%.

`COc1ccc2nc(-c3ccccn3)ccc2c1`: the activity change was 19.8%.

Regarding `OCCc1ccc(NCCc2ccco2)cc1`, the activity change is -19.5%.

In the case of `CN1CCN(C(=O)C2=C[C@H](c3ccc4c(c3)OCO4)C[C@H](OCc3ccc(CO)cc3)O2)CC1`, the activity change was -10.6%.

In the case of `CCC(C)(C)n1nnnc1C(c1cccs1)N1CCN(c2nc3ccccc3s2)CC1` (stereo unspecified), the activity change was -62.8% (active).

As for `COc1ccc(NS(=O)(=O)c2ccc(F)cc2F)cn1`, the activity change was 0.798%.

With `CC(C)c1cccc(-c2csc(C(O)c3ccccc3)n2)c1` (stereo unspecified), the activity change was 43.6%.

With `O=C(NCC(O)c1ccc([N+](=O)[O-])cc1)C1CCCCC1` (stereo unspecified), the activity change was -13.9%.

Turning to `CC(C)(C)C(=O)NNC(=O)c1ccc(Oc2cc(Cl)cc(Cl)c2)o1`, the activity change was 6.58%.

`CCOC(=O)c1ccn(S(=O)(=O)c2ccc(C)cc2)c1-c1ccccc1`: the activity change was 40.2%.

On to `CCCCc1nccn1CCn1ccnc1CCCC`, for which the activity change was -1.41%.

With `COc1cc(OC)c(C(=O)NC2CC(C)(C)NC(C)(C)C2)cc1OC`, the activity change was 0%.

As for `COc1ccc(C(=O)NCc2ccc(Cl)cc2)cc1S(=O)(=O)N1CCCC1`, the activity change was -19.3%.

For the compound `O=C(NCCCO)c1cc2c([nH]c3ccccc32)c(-c2ccc(F)cc2)n1`, the activity change was -65.7% (active).

As to `Cc1ccc(C(=O)Nc2nc(N)n(-c3ccccc3)n2)cc1`, the activity change was -8.07%.

For the compound `OC(COc1ccc(Br)cc1)CN1CCCC1` (stereo unspecified), the activity change is -27.2%.

For the compound `COc1ccc(C(C)=O)cc1COc1ccc(Cl)c(C)c1`, the activity change was -8.14%.

For the compound `Clc1ccc(Nc2ccc3ccccc3n2)cc1`, the activity change is -15.6%.

As to `Cc1cc2oc(=O)cc(CN(C)Cc3ccccc3)c2cc1Cl`, the activity change is -8.49%.

`CCCOc1ccc(C(=O)CCC(=O)OC(C)C(=O)Nc2ccc(NC(C)=O)cc2)cc1` (stereo unspecified): the activity change is 10.1%.

For the compound `CCc1nc2ccc(C(=O)Nc3cccc(OC)c3)cn2c1N(CCC(C)C)CCN(C)C`, the activity change is 30.7%.

With `N#C/C(=C\c1ccccc1C(F)(F)F)C(=O)Nc1ccccc1F`, the activity change is -50.4% (active).

With `CCCNC(=O)C1(C)CCN(Cc2ccc(Cl)c(Cl)c2)C1` (stereo unspecified), the activity change was 17.3%.

For the compound `COc1ccc(/C=C/C(=O)c2ccc(NS(=O)(=O)c3ccc(C)cc3)cc2)cc1O`, the activity change was -103% (active).

Consider `COc1ccc(-c2ccc3c(c2)[C@@H]2C[C@H](N(C)S(=O)(=O)c4ccccc4)[C@H]([C@H](C)O)C(=O)N2CC3)cc1`, for which the activity change is -14.6%.

Consider `OC[C@@H]1CN(Cc2ccc(-c3ccccc3)cc2)C[C@H](n2cnc3c(NC4CCCC4)ncnc32)O1`, for which the activity change is -3.87%.

As to `CCC1C=C(c2ccccc2)C=CN=C1N(CC)CC` (stereo unspecified), the activity change is -9.78%.

Consider `CCN(CC)c1ccc(NC(=O)c2ccc(=O)[nH]c2)cc1S(=O)(=O)Nc1ccc(OC)cc1`, for which the activity change is -3.18%.

For the compound `Cc1ccc(S(=O)(=O)/N=C2\C=C(NS(=O)(=O)c3ccc(C)cc3)C(=O)c3ccccc32)cc1`, the activity change was 57.7%.
